Only some compounds are listed: those with a hit (about 6.8% of all), similar ones and a draw of the others.
C_diff_growth – C. difficile growth inhibitors, primary screen, HTS | Clostridium difficile clinical isolate growth, OD600, 24 h; hits give low values | hit rate 0.25% among 86,000 | growth activity, negative = inhibition, % at 16 µg/mL (by protocol) | AID 1259249, 2017;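 active = mean growth activity at or below -80% and every replicate also at or below -80%; inconclusive = mean at or below -80% but some replicate above -80%; inactive = mean growth activity above -80%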;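 also: 0% = DMSO wells and -100% = levofloxacin 16 µg/mL wells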
Pf_Dd2_inh – P. falciparum Dd2 growth inhibitors, primary screen, SYBR Green fluorescence, single dose replicates; 72 h; hits give low values; activity change, % at 10 µM; hit rate 2.3% among 94,000; AID 1159554, 2015; in the data active = activity change below about -80%; inconclusive = no clear call, values can overlap the other calls
T_cruzi_growth-1 – T. cruzi intracellular proliferation inhibitors, primary screen, cell-based, beta-gal Tulahuen parasites, NIH3T3 host, luminescence | T. cruzi beta-gal in NIH3T3, GalScreen luminescence, 90 h | inhibition, % at 8.34 µM | hit rate 5.9% among 77,000;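 active = mean inhibition above about 93%, with at least 55% of replicates each passing it, limit read from the data, passing the limit was not always enough; inconclusive = only one of those two conditions holds; inactive = neither condition holds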
T_cruzi_growth-2 – T. cruzi intracellular proliferation inhibitors, confirmation, cell-based, NIH3T3 host, beta-gal parasite, luminescence, cherry-pick. T. cruzi beta-gal in NIH3T3, GalScreen luminescence, 90 h. inhibition, % at 8.35 µM. shares compounds with T_cruzi_growth-1. hit rate 72% among 5,600;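 active = mean replicate inhibition above about 95% and at least 55% of replicates individually reaching it, limit read from the data; inconclusive = only one of the two criteria is met; inactive = neither criterion is met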
T_cruzi_growth-3 – inhibitors of intracellular T. cruzi replication, confirmation, NIH3T3 host cells, beta-gal parasites, cherry-pick, set 2; shares compounds with T_cruzi_growth-1; T. cruzi beta-gal in NIH3T3, GalScreen luminescence, 90 h; inhibition, % at 2.09 µM; hit rate 21% among 5,600;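 active = mean inhibition above about 95%, with at least 55% of replicates also reaching it, limit read from the data; inconclusive = meets just one of the two conditions; inactive = meets neither condition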;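 also: plate controls were neutral control median for no effect and positive control median for full effect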
NIH3T3_tox – cytotoxicity in mouse NIH/3T3 fibroblasts, confirmation, cytotoxicity control for T. cruzi proliferation inhibitor project, cell-based, cherry-pick, single point. shares compounds with T_cruzi_growth-1. NIH/3T3 viability, CellTiter-Glo ATP luminescence, 90 h. cytotoxicity (signal decrease), % at 8.35 µM. hit rate 14% among 5,600;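 active = mean signal decrease across replicates above about 35% based on untreated-well scatter, with enough replicates individually passing, limit read from the data; inconclusive = no rule stated though some were filed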;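 also: 0% = median of neutral control wells and 100% = median of positive control wells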
NIH3T3_tox_2 – NIH/3T3 fibroblast cytotoxicity, confirmation, cytotoxicity control, cell-based, cherry-pick, single point, set 2. shares compounds with T_cruzi_growth-1. NIH/3T3 viability, CellTiter-Glo ATP luminescence, 90 h. inhibition, % at 24.9 µM. hit rate 56% among 5,600. AID 651744, 2012;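 active = mean loss of cell viability signal at or above a set limit, and enough replicates individually reaching it; inconclusive = meets only the mean limit or only the replicate share; inactive = meets neither condition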;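 also: 0% = median of neutral control wells and 100% = median of positive control wells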
An asterisk follows results filed as active; ? = inconclusive; / = no result shown.

SMILES C_diff_growth Pf_Dd2_inh T_cruzi_growth-1 T_cruzi_growth-2 T_cruzi_growth-3 NIH3T3_tox NIH3T3_tox_2
C[C@H]1CN([C@@H](C)CO)C(=O)c2cc(-c3cccc(C#N)c3)cnc2O[C@@H]1CN(C)C(=O)c1cnccn1 -2 13 / / / / /
O=C(C[C@H]1CC[C@H](NC(=O)CN2CCOCC2)[C@@H](CO)O1)NCc1cccc(F)c1 / 7 29 / / / /
C[C@H](CO)N1C[C@H](C)[C@@H](CN(C)C(=O)Nc2ccc(C(F)(F)F)cc2)Oc2c(NC(=O)c3ccc(-c4nccs4)cc3)cccc2C1=O / 12 71 / / / /
O=C(C1CCC1)N1CC[C@@H]2[C@H]1c1cc(Br)ccc1N[C@@H]2CO 6 -59 / / / / /
CCC(=O)N1CCCCN2[C@H](CO)[C@H](c3ccc(C#Cc4ccccc4)cc3)[C@H]2C1 2 -27 108* 86 44 40* 106*
COc1cccc(-c2ccc([C@H]3[C@@H](CO)N(C(=O)Cc4ccccc4)[C@H]3C#N)cc2)c1 10 -73 97* 96* 99* 21 37*
COc1ccc(NC(=O)Nc2ccc3c(c2)C(=O)N([C@@H](C)CO)C[C@H](C)[C@@H](CN(C)C(=O)Nc2ccc(F)cc2)OCCCC[C@H](C)O3)cc1 4 -49 109* 100* 62 5 -3
C[C@H]1CN([C@@H](C)CO)C(=O)Cc2cc(NC(=O)Cc3ccccc3)ccc2O[C@H]1CN(C)Cc1ccc(Cl)c(Cl)c1 86 -12 ? 100* 59 21 105*
OC[C@@H]1[C@@H](c2ccc(-c3cccc(F)c3)cc2)[C@@H]2CN(Cc3cncnc3)CCCCN12 0 16 30 / / / /
COc1ccc(NC(=O)N(C)C[C@H]2Oc3ccc(NC(=O)Nc4ccc(F)cc4)cc3CC(=O)N([C@@H](C)CO)C[C@H]2C)cc1 -4 -5 -1 / / / /
C[C@H](CO)N1C[C@H](C)[C@H](CN(C)Cc2ccc(Oc3ccccc3)cc2)Oc2c(NC(=O)Nc3ccc(F)cc3)cccc2C1=O / 10 59 / / / /
C[C@@H]1CN([C@@H](C)CO)C(=O)c2cc(NC(=O)Nc3ccccc3)ccc2O[C@@H](C)CCCCO[C@@H]1CN(C)CC1CCCCC1 13 -74 ? 101* 39 3 104*
COc1ccccc1CNC(=O)C[C@@H]1CC[C@H]2[C@@H](COC[C@@H](O)CN2Cc2cccc(-c3ccncc3)c2)O1 -2 / 122* 82 93 48* 44*
C[C@@H]1CN([C@@H](C)CO)C(=O)CCCn2cc(nn2)CO[C@H]1CN(C)Cc1ccc(C(F)(F)F)cc1 / -1 -15 / / / /
COCC(=O)N1CC2(C1)CN(Cc1ccccc1Cl)[C@@H](CO)c1c2c2ccc(OC)cc2n1C 2 -25 / / / / /
COc1ccc(CN(C)C[C@@H]2Oc3ccc(NC(=O)Nc4c(C)noc4C)cc3C(=O)N([C@H](C)CO)C[C@H]2C)cc1 0 8 0 / / / /
Cc1cc(C(=O)Nc2cccc3c2O[C@@H](CN(C)S(=O)(=O)c2ccccc2)[C@@H](C)CN([C@@H](C)CO)C3=O)n(C)n1 7 9 23 / / / /
CC(C)CC#Cc1ccc2c(c1)O[C@@H](CN(C)C(=O)NC(C)C)[C@@H](C)CN([C@H](C)CO)S2(=O)=O / -25 51 / / / /
C[C@H](CO)N1C[C@H](C)[C@H](CN(C)S(=O)(=O)c2ccccc2)OCCCC[C@H](C)Oc2ccc(N(C)C)cc2C1=O -5 -38 34 / / / /
C[C@@H](O)C#Cc1ccc([C@H]2[C@@H](CO)N3CCCCN(C(=O)c4ccc(F)cc4)C[C@H]23)cc1 -9 -30 99* 102* 15 -1 -12
CO[C@@H]1CC[C@H]2CCOc3ccc(C#N)cc3C(=O)N(C)C[C@@H](C)C(=O)N(C)C[C@H]1O2 -4 / 11 / / / /

Source: PubChem
